PubChem BioAssay AID504339 (National Center for Advancing Translational Sciences (NCATS), 2011)
Out of some 390,000 compounds screened, about 17,000 (4.4%) were called active. Not shown: some 8% with an inconclusive outcome. Calls follow the shape of the dose curve; as a rule, active = well fitted inhibition curve with a large enough effect; inconclusive = small, poorly fitted or top-dose-only effect; inactive = no such curve, though single readings can be large or run the other way. Many of the other results were omitted from the sample, so actives are more common in it than they were.

These compounds were tested against Lysine-specific demethylase 4A (Homo sapiens) (UniProt O75164) (assay: qHTS Assay for Inhibitors of JMJD2A-Tudor Domain). Conditions: AlphaScreen JMJD2A-Tudor / H3K4me3 peptide binding; series mostly up to 114 µM; activity change, negative = inhibition: at the top concentration.
% is scaled to controls: 0 for no effect and ±100 for the full control effect; potency is read from the fitted curve at half-maximal effect.
Also: nearly all actives have a fitted effect of over 50% in size.

Lysine-specific demethylase 4A (Homo sapiens), sequence (O75164 whole entry, looked up, the tested form may be a part): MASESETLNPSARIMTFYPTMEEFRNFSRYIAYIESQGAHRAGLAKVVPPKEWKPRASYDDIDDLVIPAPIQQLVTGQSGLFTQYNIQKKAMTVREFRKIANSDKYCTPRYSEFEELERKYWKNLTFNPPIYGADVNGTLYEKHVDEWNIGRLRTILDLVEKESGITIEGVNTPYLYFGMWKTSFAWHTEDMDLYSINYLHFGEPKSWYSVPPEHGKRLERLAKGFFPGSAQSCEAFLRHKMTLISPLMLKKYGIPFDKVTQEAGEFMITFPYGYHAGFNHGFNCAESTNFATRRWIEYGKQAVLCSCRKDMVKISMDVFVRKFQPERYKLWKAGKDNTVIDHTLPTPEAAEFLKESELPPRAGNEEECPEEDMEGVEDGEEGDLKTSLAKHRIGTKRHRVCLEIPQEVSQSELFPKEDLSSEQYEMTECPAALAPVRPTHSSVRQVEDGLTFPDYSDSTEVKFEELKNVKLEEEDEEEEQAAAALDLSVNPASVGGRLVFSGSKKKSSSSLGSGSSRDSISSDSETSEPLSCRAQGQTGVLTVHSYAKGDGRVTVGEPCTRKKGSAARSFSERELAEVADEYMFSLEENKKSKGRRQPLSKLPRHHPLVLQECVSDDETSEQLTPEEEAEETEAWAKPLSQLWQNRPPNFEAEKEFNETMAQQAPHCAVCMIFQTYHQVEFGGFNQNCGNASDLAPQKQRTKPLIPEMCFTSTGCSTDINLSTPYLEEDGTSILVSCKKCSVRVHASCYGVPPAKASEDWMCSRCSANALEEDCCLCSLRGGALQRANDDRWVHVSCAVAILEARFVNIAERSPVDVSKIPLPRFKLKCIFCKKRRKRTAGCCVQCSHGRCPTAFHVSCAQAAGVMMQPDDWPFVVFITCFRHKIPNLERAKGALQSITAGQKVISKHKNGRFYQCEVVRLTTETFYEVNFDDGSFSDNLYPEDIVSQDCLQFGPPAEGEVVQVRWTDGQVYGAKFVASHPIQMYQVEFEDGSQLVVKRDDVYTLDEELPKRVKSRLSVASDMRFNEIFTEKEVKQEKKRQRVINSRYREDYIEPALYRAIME

Activity change, negative = inhibition, inactive:
CCC(c1nnnn1C1CCCC1)N1CCN(C(=O)c2ccco2)CC1 (stereo unspecified) -20.8%, Cc1cccnc1NC(=O)CSc1nnc(COc2ccc(C(C)C)cc2)n1C -4.17%, CCCCN(C)c1nnc(NC(=O)Nc2ccc(Br)c(C)c2)s1 -17.9%, COc1ccc(C(=O)CSc2c(C(C)C)cnc3c2c(=O)n(C)c(=O)n3C)cc1 -18.2%, COc1cc(OC)cc(C(=O)Nc2c(C(=O)Nc3ccc(F)cc3)oc3ccccc23)c1 -2.65%, O=C(COc1ccc(Cl)cc1Cl)N/N=C/c1ccccn1 6.74%, COc1ccccc1C(=O)N(Cc1ccc(C)o1)C1CCS(=O)(=O)C1 (stereo unspecified) 2.07%, COc1cc(OC)c(OC)cc1/C=C/c1nc2cc3ccccc3cc2c(=O)n1-c1ccc(F)c(Cl)c1 -24.5%, O=S(=O)(c1ccc2c(c1)OCCO2)N1CCN(S(=O)(=O)c2cc(F)ccc2F)CC1 -16.4%, O=S(=O)(Nc1cccc2cccnc12)c1cccc2cccnc12 -32.2%, COc1ccc(CCC(=O)NCc2ccc3c(c2)CCN3C(=O)c2ccc(F)cc2)cc1 -3.33%, Cc1onc(-c2ccc(F)cc2F)c1C(=O)Nc1cccc(C(F)(F)F)c1 11%, Cc1[nH]c2ccc(S(N)(=O)=O)cc2c1C -20.5%, COc1ccc(N(CC(=O)NCC2CCCO2)C(=O)CCC(=O)Nc2nccs2)c(OC)c1 (stereo unspecified) -22.1%, N#Cc1c(-c2ccc(Cl)cc2)c2c([nH]c1=S)CCCC2 -20.6%, COc1cc(C(CC(=O)NCCC(C)C)N2Cc3ccccc3C2=O)cc(OC)c1OC (stereo unspecified) 3.79%, Cc1ccc(NC(=O)CCC(=O)N/N=C/c2ccco2)c(C)c1 -15%, COc1ccc(SCc2cc(=O)c3ccc(C)c(C)c3[nH]2)cc1 -22.7%, CCOc1ccc(CNC(=O)c2cccc(Nc3nc4ccccc4n4nnnc34)c2)cc1OC 4.79%, CCCCOc1ccc(Cn2c(=O)oc3ccc(C)cc32)cc1OC 61.2%, O=C(c1ccc2c(=O)n(Cc3ccco3)c(=S)[nH]c2c1)N1CCCC1 -18.4%, Cc1cccc2c(=O)cc(CSc3ccccc3NC(=O)C(C)C)[nH]c12 -6.49%, COc1ccccc1NC1=NC(c2ccc(Cl)cc2)N=C(N)N1 (stereo unspecified) -20.7%, COC(=O)c1c(NC(=O)C(=O)N2CCCCC2)sc2c1CC(C)(C)OC2 -1.38%, Cc1ccc2oc3c(c(=O)c2c1)C(c1ccc(O)cc1)N(Cc1ccc2c(c1)OCO2)C3=O (stereo unspecified) -6.53%, COc1ccccc1CN1CCC(CNC(=O)c2cnn(-c3cccc(Cl)c3)c2C2CCN(C(=O)OC(C)(C)C)CC2)CC1 -15.9%, CC(C)(C)c1ccc(C(=O)Nc2ccc3c(c2)CCCN3C(=O)c2cccs2)cc1 -23.5%, O=C(CN1C(=O)COc2ccc(Cl)cc21)Nc1ccc(N2CCOCC2)cc1 -14%, Cc1ccc(-n2ccc(=O)c(C(=O)O)n2)cc1 -20.1%, COc1cc(NC(=O)COC(=O)c2ccc([N+](=O)[O-])s2)cc(OC)c1OC -28.9%, Oc1c(C(c2ccccc2Cl)N2CCOCC2)sc2nc(-c3ccco3)nn12 (stereo unspecified) -16.6%, CNc1ccc(-c2nc(-c3ccccc3C)no2)cc1[N+](=O)[O-] -1.66%, CC(=O)Nc1ccc(NC(=O)C2CCCN(S(=O)(=O)c3ccc4c(c3)CCCC(=O)N4)C2)cc1 (stereo unspecified) -8.41%, COc1ccc(C(=O)CCc2ccccc2O)c(OC)c1 -12.3%, CCN(CC)C(=O)CSc1nc2ccsc2c(=O)n1Cc1ccccc1Cl -10%, Cc1nc2ccn(Cc3cccnc3)c(=O)c2cc1C(=O)N1CCN(c2ccccc2F)CC1 -13.7%, COCCCn1c(SCC(=O)Nc2ccccc2)nnc1-c1ccncc1 -24.6%, CC(OC(=O)c1cc2ccccc2o1)C(=O)Nc1ccc(N2CCOCC2)cc1 (stereo unspecified) -14.4%, CCCCN1CC(c2nc3ccccc3n2CCCCOc2ccc(C)cc2C)CC1=O (stereo unspecified) -5.96%, Cc1cc(C)cc(OCC(=O)Nc2c(C(=O)c3ccccc3)oc3ccccc23)c1 12.7%, CCOCCCn1c(SCC(=O)Nc2ccc(CC)cc2)nc2ccccc2c1=O 9.33%, COc1ccc(CC(=O)Nc2ccccc2NC(=O)c2ccco2)cc1OC 6.04%, COc1ccc(N2C(=O)CS(=O)(=O)C23C(=O)N(Cc2ccc(C)cc2)c2ccccc23)cc1Cl (stereo unspecified) -16.8%, Cc1ccc(-c2noc(-c3nnn(-c4cccc(C(F)(F)F)c4)c3N)n2)cc1 -19%, COc1ccc(/C=C/C(=O)NC(=S)N2CCCC(C(N)=O)C2)cc1 (stereo unspecified) -11%, CCc1cccc(NC(=O)Cn2nc(CC)n3c(cc4cc(C)ccc43)c2=O)c1 0%, COc1cc(NC(=O)c2cc(C3CC3)nc3c2c(C)nn3-c2ccccc2)cc(OC)c1 -10.4%, CCC(C)(C)NC(=O)C(c1ccc(OC)cc1)N(C(=O)CCC(=O)Nc1cc(C)on1)c1ccc(OC)cc1OC (stereo unspecified) -17.6%, Cc1cc(C)cc(NC(=O)CCCc2nc(-c3ccccc3Cl)no2)c1 -3.97%, COc1ccccc1Nc1nc(N)nc(CSC(=S)N2CCOCC2)n1 -7.91%, Cc1cccc(CSc2nc3ccncc3n2Cc2ccc(C(=O)O)cc2)c1 -4%, COc1cc2[nH]c(=O)n(Cc3ccc(C(=O)NCc4ccc(C)cc4)cc3)c(=O)c2cc1OC -8.53%, Cc1cc(C)cc(NC(=O)NC2CCCCCCC2)c1 -2.76%, CN(C)c1ccc(C2N(C)C(=O)c3ccccc3N2C)cc1 (stereo unspecified) -33.6%, Cc1ccc(C(=O)Nc2ccc(OCc3cc(=O)n4c(C)csc4n3)cc2)cc1 -22.5%, CCOc1cccc(CNC(=O)c2ccc(N3CCCC3)c(NC(=O)Nc3ccccc3CC)c2)c1 -9.27%, COc1ccccc1/C=C/c1nc(C#N)c(NC(C)c2ccccc2)o1 (stereo unspecified) -14.2%, COc1cc2nc(NCC(C)c3ccccc3)n3nc(-c4ccccc4)nc3c2cc1OC (stereo unspecified) -26.5%, Nc1cc(N)nc(SCc2ccc(Cl)cc2)n1 -23.1%, Clc1ccccc1CSc1nncn2c1cc1occc12 -27.5%, COc1ccc(-n2c(C)nc3c(cnn3-c3ccc(F)cc3)c2=O)cc1 -6%, COc1cc(NC(=O)CSc2nc3nc(C)c(Cc4ccc(C)cc4)c(C)n3n2)cc(OC)c1OC -27.7%, O=C(O)c1c(CNCc2cccc(F)c2)c2ccccc2n1Cc1ccccc1 -20.5%, O=C(Nc1nnc(C2CC(=O)N(c3ccc(Cl)cc3)C2)s1)c1ccco1 (stereo unspecified) -10.6%, Cc1cccc(CSc2nc3ccncc3n2CC(=O)N(C)C2CCCCC2)c1 -8.05%, CCOc1ccc(CNC(=O)C2CCCN(S(=O)(=O)N(CC)c3ccc(OCC)cc3)C2)cc1 (stereo unspecified) -11%, Cc1sc2nc(CSCC(=O)NC3CCCCC3)[nH]c(=O)c2c1C -13.1%, CCOC(=O)c1sc2nc(CSCC(=O)OCc3ccc(C(=O)OC)o3)[nH]c(=O)c2c1C -18.7%, Cn1c(=O)sc2cc(NS(=O)(=O)c3ccc(C(C)(C)C)cc3)ccc21 -10.9%, CCOC(=O)c1ccc(NC(=O)c2c(NCc3cccc(OC)c3)sc3c2CCC3)cc1 -12.2%, CCOC(=O)C1CCCN(S(=O)(=O)c2cc(-c3cc(C)no3)ccc2OC)C1 (stereo unspecified) -10.9%, CSCc1ccc(C(=O)Nc2cc(C)cc(C)c2)cc1 -8.45%, Cc1ccccc1C(=O)Nc1ccccc1NC(=O)c1ccccc1C -16.9%, Cc1cc2c(cc1S(=O)(=O)CCC(=O)Nc1ccc(OC(F)(F)F)cc1)OCC(=O)N2 -12.2%, CCCCc1nn2c(=O)cc(COC(=O)c3ccc(NC(=O)c4ccccc4C)cc3)nc2s1 -21.9%, O=C(NCC(c1ccc(Cl)cc1)N1CCOCC1)c1ccccc1F (stereo unspecified) 1.32%, CCc1ccc(NC(=O)c2cc(S(=O)(=O)N3CCCC(C)C3)cn2C)cc1 (stereo unspecified) 2.88%, COc1cccc(CNC(=O)c2cc(=O)[nH]c3ccc(S(=O)(=O)N4CCCCC4)cc23)c1 0.683%, Cc1cc(C)cc(N(CC(=O)NC2CCCC2)C(=O)CCC(=O)Nc2nccs2)c1 -13.3%, CC(=O)c1ccc(NC(=O)CSc2nnc(NC(=O)Nc3ccccc3)s2)cc1 4.22%

Potency, active:
Cc1cc(OCCN2CCCC2)cc(C(C)C)c1 5.01 µM, Oc1c(CN2CCN(c3ccc(F)cc3)CC2)cc(Cl)c2cccnc12 25.1 µM, Nn1c(SCC(=O)Nc2nccs2)nncc1=O 28.2 µM, CCC(C)(C)NC(=O)C(c1cccc(OC)c1OC)N(CC(C)C)C(=O)CCC(=O)Nc1cc(C)on1 (stereo unspecified) 11.2 µM, CCS(=O)(=O)c1cc([N+](=O)[O-])c(Sc2ccccc2N)s1 44.7 µM, COc1ccc(OCc2n[nH]c(=S)n2N)cc1 3.98 µM, O=C(O)c1ccccc1N=N/C(=N/Nc1cc(S(=O)(=O)O)ccc1O)c1ccccc1 12.6 µM, CCCCOc1ccc(N(CC(=O)NCC2CCCO2)C(=O)CCC(=O)Nc2cc(C)ccn2)cc1 (stereo unspecified) 70.8 µM, Cc1cc(C(=O)N/N=C/c2cc([N+](=O)[O-])cc(C)c2O)n[nH]1 44.7 µM, COc1ccc([C@H]2CC(=O)C=C(c3ccc(CO)cc3)C2)cc1 28.2 µM, COc1ccc(CCCc2nnc(SCc3nc4ccccc4c(=O)[nH]3)n2C)cc1 15.8 µM, C/C(=N\N(C)C)c1ccc(OCCOc2ccc([N+](=O)[O-])cc2)cc1 44.7 µM, COc1ccc(Nc2ccc3ccccc3c2)cc1 56.2 µM, CN(C)c1ccc(CSc2ccccc2)cc1 20 µM, Cn1c(SCc2c(F)cccc2Cl)nnc1-c1cnccn1 79.4 µM, O=c1nc(NO)ccn1C1CCCO1 (stereo unspecified) 8.91 µM, N#Cc1nc(COc2ccc(-c3ccccc3)cc2)oc1NCc1cccnc1 44.7 µM, C#CCOCCOCCOCCNc1nc(N2CCN(C(=O)CCCCCCCCCCNC(=O)Cn3cc(CCCCCN)nn3)CC2)nc(N2CCN(C(=O)CCCCCCCCCCNC(=O)[C@H](CO)n3cc(CCCSC)nn3)CC2)n1 79.4 µM, CC(O)CNCCOc1cccc(Oc2ccccc2)c1 (stereo unspecified) 3.55 µM, CCN(c1ccccc1)S(=O)(=O)c1ccc2[nH]c(=O)[nH]c2c1 56.2 µM, c1coc(CCNc2ncnc3ccc(-c4ccc5c(c4)OCO5)cc23)c1 56.2 µM
